In PubChem BioAssay (Tox21) one finds Potency, outcome and max activation data, which are given here for 11 molecules.

A short description of assay [1]: Human pregnane X receptor (PXR) small molecule agonists, qHTS cell viability counter screen (AID 1346977). Also: nearly all actives have a fitted effect of over 50% in size. The method, boiled down: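 HepG2 cells stably carrying the PXR-Luc reporter are cultured with 5% charcoal-stripped FBS and treated with compounds for 24hr. CellTiter-Fluor is added at 23hr and fluorescence is read after 1hr.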
Assay [2] is described as follows: Caspase-3/7 induction in HepG2 cells by small molecules, qHTS assay (AID 1346978). Also: nearly all actives have a fitted effect of over 15% in size. The essentials:
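Wild-type HepG2 cells, 2,000/well, settled 5 hr at 37 C and 5% CO2, then compound-treated for 17 hr; caspase-3/7 activity read by luminescent Caspase-Glo 3/7 after 30 min at room temperature.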

The nature of assay [3]: Caspase-3/7 induction in CHO-K1 cells by small molecules, qHTS cell viability counter screen (AID 1346979). Also: nearly all actives have a fitted effect of over 35% in size. Also: potency is read from the fitted curve at half-maximal effect. The essentials: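 Seeding: 1,500 CHO-K1 cells/well. Rest: 5hr, 37C. Treatment: compounds in DMSO, 16hr. Read: CellTiter-Fluor, 1hr, fluorescence.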
Assay [4] in a line: Caspase-3/7 induction in HepG2 cells by small molecules, qHTS cell viability counter screen (AID 1346981). Also: nearly all actives have a fitted effect of over 30% in size. Also: potency is read from the fitted curve at half-maximal effect. The essentials:
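Wild-type HepG2 cells (2,000/well) were allowed to settle for 5 hr at 37 C, 5% CO2, then dosed with compounds in DMSO by pin transfer. After 16 hr at 37 C, CellTiter-Fluor was added and fluorescence read 1 hr later.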

Assay [5] concerns the target Cytochrome P450 2D6 (Homo sapiens) (UniProt P10635). Put plainly: Cytochrome P450 Family 2 Subfamily D Member 6 (CYP2D6) small molecule antagonists: luciferase reporter qHTS assay (AID 1671196). Also: nearly all actives have a fitted effect of over 50% in size. Also: potency is read from the fitted curve at half-maximal effect. The essentials:
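CYP2D6 enzyme–substrate mix was held with compound for 10 min at room temperature, then NADPH regeneration solution was added and the reaction ran 1 h at room temperature. Luciferin product was detected by luminescence after 20 min with detection reagent.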

Assay [6] has as its target Cytochrome P450 2C19 (Homo sapiens) (UniProt P33261). Put plainly: Cytochrome P450 Family 2 Subfamily C Member 19 (CYP2C19) small molecule antagonists: luciferase reporter qHTS assay (AID 1671197). Also: nearly all actives have a fitted effect of over 65% in size. Also: potency is read from the fitted curve at half-maximal effect. The method, boiled down: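 Enzyme-substrate mix with proluciferin substrate (P450-Glo CYP2C19 system) preincubated with compounds 10 min at room temperature; NADPH regeneration solution added, 37C for 1 h; detection reagent stops reaction, luminescence read after 20 min. Ketoconazole positive control.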

Assay [7] addresses Cytochrome P450 2C9 (Homo sapiens) (UniProt P11712). As to the kind of experiment: Cytochrome P450 Family 2 Subfamily C Member 9 (CYP2C9) small molecule antagonists: luciferase reporter qHTS assay (AID 1671198). Also: nearly all actives have a fitted effect of over 50% in size. Also: potency is read from the fitted curve at half-maximal effect. The essentials:
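P450-Glo proluciferin substrate with CYP2C9 enzyme; 10 min RT preincubation, then NADPH regeneration 1 h at 37C; luciferin detection reagent 20 min RT, luminescence in relative luminescence units.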

Assay [8] addresses Voltage-gated inwardly rectifying potassium channel KCNH2 (Homo sapiens) (UniProt Q12809). As to the kind of experiment: Human Ether-a-go-go-Related Gene (hERG) channel small molecule antagonists: fluorescence cell-based qHTS assay (AID 1671200). Also: nearly all actives have a fitted effect of over 50% in size. Also: potency is read from the fitted curve at half-maximal effect. The method, boiled down:
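First, 1000 cells per well are seeded and cultured overnight at 37 C. Next, FluxOR II dye is loaded for 1 h at room temperature, protected from light. After 10 more minutes, stimulus is added and fluorescence is read.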

Assay [9] deals with Cytochrome P450 3A4 (Homo sapiens) (UniProt P08684). As to the kind of experiment: Cytochrome P450 Family 3 Subfamily A Member 4 (CYP3A4) small molecule antagonists: luciferase reporter qHTS assay (AID 1671201). Also: nearly all actives have a fitted effect of over 50% in size. Also: potency is read from the fitted curve at half-maximal effect. The method, boiled down: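 Enzyme and proluciferin substrate are mixed with test chemicals for 10 min, then NADPH regeneration system drives turnover for 1 h at room temperature. A detection reagent halts the reaction; luminescence after 20 min gives relative activity.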

The nature of assay [10]: Caspase-3/7 induction in CHO-K1 cells by small molecules, qHTS assay (AID 1346980). Also: nearly all actives have a fitted effect of over 15% in size. The essentials:
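Wild-type CHO-K1 cells exposed to compounds for 17hr at 37 C, 5% CO2. Caspase-3/7 activity then measured by Caspase-Glo 3/7 luminescence after 30min at room temperature.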

The target of assay [11] is Nuclear receptor subfamily 1 group I member 2 (Homo sapiens) (UniProt O75469). As to the kind of experiment: Human pregnane X receptor (PXR) small molecule agonists, qHTS assay (AID 1346982). Also: nearly all actives have a fitted effect of over 35% in size. Also: potency is read from the fitted curve at half-maximal effect. The method, boiled down: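 PXR-Luc HepG2 cells (CYP3A4 promoter-driven luciferase) were seeded in medium with 5% charcoal-stripped FBS, left 5 hr at 37 C, then exposed to compounds in DMSO for 24 hr. Luminescence was read after ONE-Glo addition.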

Assay [12] deals with Cytochrome P450 1A2 (Homo sapiens) (UniProt P05177). Put plainly: Cytochrome P450 Family 1 Subfamily A Member 2 (CYP1A2) small molecule antagonists: luciferase reporter qHTS assay (AID 1671199). Also: nearly all actives have a fitted effect of over 50% in size. Also: potency is read from the fitted curve at half-maximal effect. The essentials:
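Human CYP1A2 activity measured with a P450-Glo proluciferin substrate; compounds in DMSO preincubated 10 min at room temperature with enzyme-substrate mix, then NADPH regeneration system added for 1 h. Luciferin detection reagent, 20 min, luminescence read.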

Assay [13] has as its target Nuclear receptor subfamily 1 group I member 2 (Rattus norvegicus) (UniProt Q9R1A7). As to the kind of experiment: Rat pregnane X receptor (rPXR) activation by small molecules, qHTS assay (AID 1346983). Also: nearly all actives have a fitted effect of over 20% in size. To be noted: rPXR luciferase reporter cells, One-Glo luminescence, 24 h; max activation: active compounds read high. The method, boiled down: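 Cell-based rPXR activation assay: rPXR cells, 2,000 per well, rested 5hr at 37 C, then exposed to compounds in DMSO for 24 hr at 37 C. Luciferase activity read by One-Glo luminescence after 30 min at room temperature.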

The target in assay [14] is Nuclear receptor subfamily 1 group I member 2 (Homo sapiens) (UniProt O75469). As to the kind of experiment: Human pregnane X receptor (PXR) activation by small molecules, qHTS assay (AID 1346985). Also: nearly all actives have a fitted effect of over 40% in size. The essentials: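 DPX-2 cells (HepG2 co-transfected with a PXR response element and a CYP3A4-promoter luciferase construct) were seeded at 2,000 per well, rested 5 hr at 37C, then exposed to DMSO-dissolved compounds for 24 hr. Activation was read as luciferase luminescence.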

Unmarked numbers belong to inactive results. Inconclusive results are not listed. Calls of active or inactive are those of the source. Calls follow the shape of the dose curve; as a rule, active = well fitted curve in the direction sought with a large enough effect in the repeat runs; inconclusive = weak or mixed curves; inactive = no such curve, though single readings can be large; an effect the other way counts as inactive or inconclusive.
% is scaled to controls: 0 for no effect and ±100 for the full control effect.

Sequence of Cytochrome P450 2C9 (Homo sapiens) (P11712 whole entry, looked up): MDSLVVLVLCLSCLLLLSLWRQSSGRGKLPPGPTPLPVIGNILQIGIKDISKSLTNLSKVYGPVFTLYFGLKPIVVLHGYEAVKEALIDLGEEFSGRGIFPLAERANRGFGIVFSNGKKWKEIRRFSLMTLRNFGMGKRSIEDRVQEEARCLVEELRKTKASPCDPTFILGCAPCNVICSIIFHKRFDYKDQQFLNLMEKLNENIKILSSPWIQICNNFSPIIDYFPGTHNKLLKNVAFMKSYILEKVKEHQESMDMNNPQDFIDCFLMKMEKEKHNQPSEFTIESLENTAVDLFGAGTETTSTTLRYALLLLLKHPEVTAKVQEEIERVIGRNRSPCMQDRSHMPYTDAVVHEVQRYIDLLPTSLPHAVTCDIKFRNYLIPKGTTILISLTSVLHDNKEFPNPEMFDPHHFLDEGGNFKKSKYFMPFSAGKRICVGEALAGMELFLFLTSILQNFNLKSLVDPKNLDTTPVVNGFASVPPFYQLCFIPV
Sequence of Voltage-gated inwardly rectifying potassium channel KCNH2 (Homo sapiens) (Q12809 whole entry, looked up): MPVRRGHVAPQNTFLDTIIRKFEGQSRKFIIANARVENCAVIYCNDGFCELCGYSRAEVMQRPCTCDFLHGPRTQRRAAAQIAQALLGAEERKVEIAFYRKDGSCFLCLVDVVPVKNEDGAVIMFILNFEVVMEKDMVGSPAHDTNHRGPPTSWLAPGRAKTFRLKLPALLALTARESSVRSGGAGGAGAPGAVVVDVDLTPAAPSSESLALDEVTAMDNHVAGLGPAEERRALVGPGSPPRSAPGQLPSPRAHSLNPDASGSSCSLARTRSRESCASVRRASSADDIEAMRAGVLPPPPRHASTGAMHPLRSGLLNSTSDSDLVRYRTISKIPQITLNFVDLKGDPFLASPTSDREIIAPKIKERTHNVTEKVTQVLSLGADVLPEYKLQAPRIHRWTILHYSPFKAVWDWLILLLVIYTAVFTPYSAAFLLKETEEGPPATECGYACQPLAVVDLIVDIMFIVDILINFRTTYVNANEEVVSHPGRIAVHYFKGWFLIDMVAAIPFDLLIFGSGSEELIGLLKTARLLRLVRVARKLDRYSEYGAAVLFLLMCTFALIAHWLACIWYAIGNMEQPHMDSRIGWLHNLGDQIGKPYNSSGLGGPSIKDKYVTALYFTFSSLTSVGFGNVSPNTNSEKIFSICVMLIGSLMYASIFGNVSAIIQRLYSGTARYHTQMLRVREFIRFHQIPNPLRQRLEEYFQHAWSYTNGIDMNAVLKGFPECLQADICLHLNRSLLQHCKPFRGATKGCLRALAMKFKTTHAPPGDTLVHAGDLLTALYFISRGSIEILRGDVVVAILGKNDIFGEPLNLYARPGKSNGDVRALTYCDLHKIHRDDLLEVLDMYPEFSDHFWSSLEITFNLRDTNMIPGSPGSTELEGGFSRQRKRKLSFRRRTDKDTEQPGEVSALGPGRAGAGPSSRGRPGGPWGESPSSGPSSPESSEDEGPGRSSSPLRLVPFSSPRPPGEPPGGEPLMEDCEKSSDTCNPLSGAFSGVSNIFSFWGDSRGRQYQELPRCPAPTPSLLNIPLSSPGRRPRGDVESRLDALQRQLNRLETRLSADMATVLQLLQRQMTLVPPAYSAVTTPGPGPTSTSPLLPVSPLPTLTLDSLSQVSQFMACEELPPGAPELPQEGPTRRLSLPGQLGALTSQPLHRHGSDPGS
Sequence of Cytochrome P450 2C19 (Homo sapiens) (P33261 whole entry, looked up): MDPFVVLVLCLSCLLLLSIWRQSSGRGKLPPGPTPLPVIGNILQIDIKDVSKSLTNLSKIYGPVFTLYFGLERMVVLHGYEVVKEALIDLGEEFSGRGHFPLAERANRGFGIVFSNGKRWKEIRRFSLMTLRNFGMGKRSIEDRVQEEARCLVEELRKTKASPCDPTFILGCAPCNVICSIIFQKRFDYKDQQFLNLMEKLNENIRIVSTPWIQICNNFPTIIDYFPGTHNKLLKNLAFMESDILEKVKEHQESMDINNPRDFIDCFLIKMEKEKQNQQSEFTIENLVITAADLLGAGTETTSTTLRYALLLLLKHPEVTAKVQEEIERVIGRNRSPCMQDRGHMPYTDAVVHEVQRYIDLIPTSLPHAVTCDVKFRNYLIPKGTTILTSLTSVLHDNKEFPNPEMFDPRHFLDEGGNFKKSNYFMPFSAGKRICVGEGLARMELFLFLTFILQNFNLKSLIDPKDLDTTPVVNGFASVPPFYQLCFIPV
Sequence of Cytochrome P450 1A2 (Homo sapiens) (P05177 whole entry, looked up): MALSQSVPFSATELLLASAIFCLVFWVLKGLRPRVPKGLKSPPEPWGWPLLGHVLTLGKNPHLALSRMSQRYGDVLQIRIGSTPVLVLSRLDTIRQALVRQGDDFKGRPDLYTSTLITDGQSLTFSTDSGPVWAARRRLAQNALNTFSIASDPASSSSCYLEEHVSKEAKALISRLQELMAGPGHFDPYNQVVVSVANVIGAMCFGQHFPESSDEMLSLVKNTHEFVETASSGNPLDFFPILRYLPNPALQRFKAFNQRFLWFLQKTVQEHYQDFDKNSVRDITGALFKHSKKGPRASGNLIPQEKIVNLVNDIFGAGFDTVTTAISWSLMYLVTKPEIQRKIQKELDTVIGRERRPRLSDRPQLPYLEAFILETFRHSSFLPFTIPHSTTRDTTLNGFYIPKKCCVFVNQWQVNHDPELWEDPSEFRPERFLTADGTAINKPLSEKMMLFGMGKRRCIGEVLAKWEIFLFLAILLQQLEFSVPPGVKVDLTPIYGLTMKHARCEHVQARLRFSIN
Sequence of Nuclear receptor subfamily 1 group I member 2 (Homo sapiens) (O75469 whole entry, looked up): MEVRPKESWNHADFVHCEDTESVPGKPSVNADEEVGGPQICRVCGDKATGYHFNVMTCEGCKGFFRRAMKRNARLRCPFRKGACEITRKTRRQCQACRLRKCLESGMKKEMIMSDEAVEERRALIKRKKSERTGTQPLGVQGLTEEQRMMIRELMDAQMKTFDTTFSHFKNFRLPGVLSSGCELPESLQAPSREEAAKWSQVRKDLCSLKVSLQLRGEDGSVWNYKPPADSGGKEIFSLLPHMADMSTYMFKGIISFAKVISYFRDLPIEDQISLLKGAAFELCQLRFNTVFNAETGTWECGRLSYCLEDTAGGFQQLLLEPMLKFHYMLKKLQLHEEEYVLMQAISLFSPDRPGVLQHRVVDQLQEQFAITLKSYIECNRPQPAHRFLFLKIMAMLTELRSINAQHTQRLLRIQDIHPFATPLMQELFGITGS
Sequence of Cytochrome P450 3A4 (Homo sapiens) (P08684 whole entry, looked up): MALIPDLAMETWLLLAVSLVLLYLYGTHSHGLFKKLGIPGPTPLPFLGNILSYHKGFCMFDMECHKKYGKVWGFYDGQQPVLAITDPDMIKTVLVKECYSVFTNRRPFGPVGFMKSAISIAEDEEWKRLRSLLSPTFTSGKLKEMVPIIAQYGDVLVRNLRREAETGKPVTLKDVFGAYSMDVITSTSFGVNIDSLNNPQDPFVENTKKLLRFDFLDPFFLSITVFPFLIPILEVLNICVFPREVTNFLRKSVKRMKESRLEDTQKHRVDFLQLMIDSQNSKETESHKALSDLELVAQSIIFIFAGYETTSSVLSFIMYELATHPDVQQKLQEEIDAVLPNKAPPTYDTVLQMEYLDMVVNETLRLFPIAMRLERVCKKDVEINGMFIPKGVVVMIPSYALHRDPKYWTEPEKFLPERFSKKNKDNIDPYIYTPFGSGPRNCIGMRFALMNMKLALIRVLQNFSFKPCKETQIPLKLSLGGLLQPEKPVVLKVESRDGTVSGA
Sequence of Cytochrome P450 2D6 (Homo sapiens) (P10635 whole entry, looked up): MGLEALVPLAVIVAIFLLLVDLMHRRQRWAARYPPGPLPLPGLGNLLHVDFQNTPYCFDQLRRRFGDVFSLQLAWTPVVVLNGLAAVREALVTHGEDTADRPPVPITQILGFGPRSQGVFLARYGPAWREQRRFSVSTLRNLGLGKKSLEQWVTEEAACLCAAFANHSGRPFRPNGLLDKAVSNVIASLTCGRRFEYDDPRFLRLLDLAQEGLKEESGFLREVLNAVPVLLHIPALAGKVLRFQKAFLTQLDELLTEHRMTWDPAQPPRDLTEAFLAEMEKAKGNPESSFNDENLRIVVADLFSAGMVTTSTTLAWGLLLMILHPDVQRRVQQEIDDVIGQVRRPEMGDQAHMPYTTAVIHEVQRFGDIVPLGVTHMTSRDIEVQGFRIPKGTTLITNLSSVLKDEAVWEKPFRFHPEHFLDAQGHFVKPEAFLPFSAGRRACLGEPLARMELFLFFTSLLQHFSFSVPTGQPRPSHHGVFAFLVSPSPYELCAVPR
Sequence of Nuclear receptor subfamily 1 group I member 2 (Rattus norvegicus) (Q9R1A7 whole entry, looked up): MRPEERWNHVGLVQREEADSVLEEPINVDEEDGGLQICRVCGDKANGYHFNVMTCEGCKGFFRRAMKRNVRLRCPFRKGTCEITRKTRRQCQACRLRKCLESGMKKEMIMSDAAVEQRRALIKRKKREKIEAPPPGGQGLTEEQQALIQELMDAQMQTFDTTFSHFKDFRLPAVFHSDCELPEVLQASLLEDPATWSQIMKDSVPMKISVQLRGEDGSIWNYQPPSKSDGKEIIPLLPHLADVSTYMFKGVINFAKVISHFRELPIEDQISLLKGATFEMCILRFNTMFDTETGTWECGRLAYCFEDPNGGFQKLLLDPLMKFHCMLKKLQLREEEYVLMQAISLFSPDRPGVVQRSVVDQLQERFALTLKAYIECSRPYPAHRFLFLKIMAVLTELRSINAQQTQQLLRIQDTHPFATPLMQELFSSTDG

Turning to `CC(CO)(CO)C(=O)O`, the Potency result in [1], in assay [2], in [3], in [4], in assay [5] and in [7] was “inactive” each time. Also, the Potency entry in assay [8] and in assay [9] was “inactive” throughout. The Potency in assay [6] is 72.4 µM (active).
Turning to `CN1CCCN(C(c2ccccc2)c2ccc(Cl)cc2)CC1` (configuration not stated), the Potency is 26.6 µM (active) in assay [3], 23.7 µM (active) in [4], 0.49 µM (active) in [5] and 1.9 µM (active) in [8]. Further, in [10], the call was inactive. The Potency result in [11], in assay [6], in assay [7] and in assay [12] was “inactive” in each case.
Consider `CNS(=O)(=O)c1cc(C(=O)N2CCC(CCN3C4CCC3CC(n3c(C)nc5ccccc53)C4)(c3cccc(F)c3)CC2)c(Cl)cc1F` (configuration not stated), for which the Potency in [3] was 17.2 µM (active); in assay [4], 13.7 µM (active); in assay [5] it was 25.2 µM (active); in assay [6], 63.3 µM (active); in assay [7], 17.8 µM (active). For the same molecule, in assay [10], the molecule was classed as inactive. For the same molecule, the Potency result in assay [11] and in [12] was “inactive” throughout.
Turning to `COC(=O)Nc1nc2ccc(C(=O)C3CC3)cc2[nH]1`, the Potency result in assay [1], in assay [4], in [5], in assay [6] and in [8] was “inactive” in each case. Further, the molecule was classed as inactive in assay [10]. Further, the Potency was 8.41 µM (active) in assay [11] and 10.2 µM (active) in assay [12].
For `CCOC(=O)C(C)O` (configuration not stated), the Potency result in assay [1], in assay [2], in assay [3], in assay [4], in assay [11] and in assay [5] was “inactive” throughout. In addition, the Potency entry in [6], in assay [7], in assay [12], in assay [8] and in assay [9] was “inactive” in each case.
With `C[C@@H]1[C@H](O)[C@@H](C)/C=C/C=C\C=C\C=C\C=C\C=C\C=C\[C@H](O[C@@H]2O[C@H](C)[C@@H](O)[C@H](N)[C@@H]2O)C[C@@H]2O[C@](O)(C[C@@H](O)C[C@@H](O)[C@H](O)CC[C@@H](O)C[C@@H](O)CC(=O)O[C@H]1C)C[C@H](O)[C@H]2C(=O)O` (stereo in doubt), the Potency result in [2], in [14], in assay [5], in assay [6], in [7] and in assay [8] was “inactive” each time. Moreover, in assay [9], the Potency entry is “inactive”. The Potency is 61.1 µM (active) in assay [3] and 48.6 µM (active) in assay [4]. In addition, in assay [10], the outcome was inactive. In assay [13], the max activation is 1.92%.
Turning to `O=C(C(=O)c1ccco1)c1ccco1`, the Potency result in [2], in [4], in assay [7] and in [8] was “inactive” in each case. Further, the call in assay [10] was inactive. The Potency in [6] is 80.4 µM (active); in assay [12], 35.9 µM (active).
Regarding `COc1cc(OC)c2ccc(=O)oc2c1`, the Potency result in assay [2], in assay [4], in [11] and in [8] was “inactive” each time. For the same molecule, the outcome in [10] was inactive. Moreover, the Potency is 7.96 µM (active) in [12] and 39.9 µM (active) in [9].
Consider `CC(C)(O)CCc1ccccc1`, for which the Potency result in assay [1], in [3], in assay [4], in assay [11], in assay [5] and in assay [7] was “inactive” throughout. The Potency entry in assay [8] is “inactive”. The Potency in assay [6] was 71 µM (active).
As for `Cc1ccc(N(CC2=NCCN2)c2cccc(O)c2)cc1`, the Potency entry in assay [2], in assay [4], in [11] and in [12] was “inactive” each time. Also, the Potency in assay [5] is 0.776 µM (active); in assay [6], 17.4 µM (active).
In the case of `Nc1cccc2c(N)cccc12`, the molecule was classed as inactive in assay [10]. Besides, the Potency is 61.1 µM (active) in [4]; 17.2 µM (active) in assay [11]; 2.38 µM (active) in assay [5]; 7.96 µM (active) in [6]; 9.2 µM (active) in assay [7]; 3.72 µM (active) in [12]. The Potency result in [8] is “inactive”.
